Results from PubChem BioAssay AID1159580 (chemical genetic matrix, 2015).
The campaign covered roughly 5,500 compounds. About 2,000 (36%) were called active. Inconclusive results (about 18%) are left out. No stated cut-off is given here; in the data, active means normalized growth mostly below about 0.91 (no sharp cut-off); inconclusive means no clear call, values can overlap the other calls; inactive means mostly above about 0.92. The list shows a part of the results.

Assay: chemical genetic growth profiling, strain panel (AID 1159580);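 further: tested at 20 µM; growth read once vehicle control cultures reached saturation at 30 °C; 1 = growth at the plate median or of vehicle wells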
Settings: growth OD

Measured: normalized growth

Cc1cc(=O)n(-c2ccccc2)n1C
inactive: S. cerevisiae deletion strains, locus YJR066W, strain TOR1, stronger effect = lower value 0.984 | S. cerevisiae deletion strains, locus YJR075W, strain HOC1, stronger effect = lower value 1 | S. cerevisiae deletion strains, locus YKL009W, strain mrt4, stronger effect = lower value 1 | S. cerevisiae deletion strains, locus YKL068W, stronger effect = lower value 1 | S. cerevisiae deletion strains, locus YKL085W, strain MDH1 (second series), stronger effect = lower value 0.987 | S. cerevisiae deletion strains, locus YKL085W, strain MDH1, stronger effect = lower value 0.987 | S. cerevisiae deletion strains, locus YKL160W, strain elf1, stronger effect = lower value 0.936 | S. cerevisiae deletion strains, locus YKR001C, strain vps1, stronger effect = lower value 1.02 | S. cerevisiae deletion strains, locus YKR026C, strain gcn3, stronger effect = lower value 1 | S. cerevisiae deletion strains, locus YKR091W, strain srl3, stronger effect = lower value 0.99 | S. cerevisiae deletion strains, locus YLL001W, strain dnm1, stronger effect = lower value 0.921 | S. cerevisiae deletion strains, locus YLL026W, stronger effect = lower value 1 | S. cerevisiae deletion strains, locus YLL041C, strain sdh2, stronger effect = lower value 0.991 | S. cerevisiae deletion strains, locus YLR027C, strain aat2, stronger effect = lower value 1 | S. cerevisiae deletion strains, locus YLR039C, strain RIC1, stronger effect = lower value 1.04 | S. cerevisiae deletion strains, locus YLR058C, strain SHM2, stronger effect = lower value 1 | S. cerevisiae deletion strains, locus YLR102C, strain apc9, stronger effect = lower value 0.991 | S. cerevisiae deletion strains, locus YLR113W, strain HOG1, stronger effect = lower value 0.981 | S. cerevisiae deletion strains, locus YLR221C, strain rsa3, stronger effect = lower value 0.976 | S. cerevisiae deletion strains, locus YLR258W, strain gsy2, stronger effect = lower value 1.07 | S. cerevisiae deletion strains, locus YLR262C, strain YPT6 (second series), stronger effect = lower value 0.967 | S. cerevisiae deletion strains, locus YLR262C, strain YPT6, stronger effect = lower value 1.07 | S. cerevisiae deletion strains, locus YLR268W, strain sec22, stronger effect = lower value 0.992 | S. cerevisiae deletion strains, locus YLR320W, strain mms22, stronger effect = lower value 0.96 | S. cerevisiae deletion strains, locus YLR330W, strain CHS5, stronger effect = lower value 1.01 | S. cerevisiae deletion strains, locus YLR342W, strain FKS1 (second series), stronger effect = lower value 1.02 | S. cerevisiae deletion strains, locus YLR342W, strain FKS1, stronger effect = lower value 0.99 | S. cerevisiae deletion strains, locus YLR357W, strain rsc2, stronger effect = lower value 0.988 | S. cerevisiae deletion strains, locus YLR370C, strain arc18, stronger effect = lower value 0.991 | S. cerevisiae deletion strains, locus YLR371W, strain rom2, stronger effect = lower value 0.987 | S. cerevisiae deletion strains, locus YLR384C, strain iki3, stronger effect = lower value 1 | S. cerevisiae deletion strains, locus YLR418C, strain cdc73, stronger effect = lower value 0.995 | S. cerevisiae deletion strains, locus YML016C, strain PPZ1, stronger effect = lower value 1.01 | S. cerevisiae deletion strains, locus YML032C, strain rad52, stronger effect = lower value 0.993 | S. cerevisiae deletion strains, locus YML120C, strain ndi1, stronger effect = lower value 0.97 | S. cerevisiae deletion strains, locus YML124C, strain tub3, stronger effect = lower value 0.984 | S. cerevisiae deletion strains, locus YMR058W, strain fet3, stronger effect = lower value 0.99 | S. cerevisiae deletion strains, locus YMR078C, strain ctf18, stronger effect = lower value 0.975 | S. cerevisiae deletion strains, locus YMR125W, strain sto1, stronger effect = lower value 0.935 | S. cerevisiae deletion strains, locus YMR129W, stronger effect = lower value 0.998 | S. cerevisiae deletion strains, locus YMR205C, strain PFK2, stronger effect = lower value 0.946 | S. cerevisiae deletion strains, locus YMR223W, strain ubp8, stronger effect = lower value 0.99 | S. cerevisiae deletion strains, locus YMR231W, strain pep5, stronger effect = lower value 0.997 | S. cerevisiae deletion strains, locus YMR307W, strain GAS1, stronger effect = lower value 1.09 | S. cerevisiae deletion strains, locus YNL067W, strain RPL9B, stronger effect = lower value 0.995 | S. cerevisiae deletion strains, locus YNL071W, strain lat1, stronger effect = lower value 0.992 | S. cerevisiae deletion strains, locus YNL128W, strain TEP1, stronger effect = lower value 1.01 | S. cerevisiae deletion strains, locus YNL153C, strain GIM3, stronger effect = lower value 0.991 | S. cerevisiae deletion strains, locus YNL183C, strain NPR1, stronger effect = lower value 0.987 | S. cerevisiae deletion strains, locus YNL209W, strain ssb2, stronger effect = lower value 0.994 | S. cerevisiae deletion strains, locus YNL233W, strain BNI4, stronger effect = lower value 0.989 | S. cerevisiae deletion strains, locus YNL248C, strain rpa49, stronger effect = lower value 0.952 | S. cerevisiae deletion strains, locus YNL250W, strain rad50, stronger effect = lower value 1 | S. cerevisiae deletion strains, locus YNL271C, strain bni1, stronger effect = lower value 0.989 | S. cerevisiae deletion strains, locus YNL298W, strain CLA4, stronger effect = lower value 1.01 | S. cerevisiae deletion strains, locus YNL307C, strain MCK1, stronger effect = lower value 0.991 | S. cerevisiae deletion strains, locus YNL322C, strain KRE1 (second series), stronger effect = lower value 0.991 | S. cerevisiae deletion strains, locus YNR049C, strain mso1, stronger effect = lower value 1 | S. cerevisiae deletion strains, locus YNR052C, strain pop2, stronger effect = lower value 0.982 | S. cerevisiae deletion strains, locus YOL006C, strain TOP1, stronger effect = lower value 0.961 | S. cerevisiae deletion strains, locus YOL012C, strain htz1 1.68 | S. cerevisiae deletion strains, locus YOL147C, strain pex11, stronger effect = lower value 0.989 | S. cerevisiae deletion strains, locus YOR001W, strain rrp6, stronger effect = lower value 1.05 | S. cerevisiae deletion strains, locus YOR061W, strain CKA2, stronger effect = lower value 1.02 | S. cerevisiae deletion strains, locus YOR069W, strain VPS5, stronger effect = lower value 1.01 | S. cerevisiae deletion strains, locus YOR070C, strain gyp1, stronger effect = lower value 0.999 | S. cerevisiae deletion strains, locus YOR080W, strain dia2, stronger effect = lower value 0.999 | S. cerevisiae deletion strains, locus YOR083W, strain WHI5, stronger effect = lower value 0.949 | S. cerevisiae deletion strains, locus YOR106W, strain vam3, stronger effect = lower value 0.957 | S. cerevisiae deletion strains, locus YOR136W, strain idh2, stronger effect = lower value 0.986 | S. cerevisiae deletion strains, locus YOR144C, strain elg1, stronger effect = lower value 0.995 | S. cerevisiae deletion strains, locus YOR184W, strain ser1, stronger effect = lower value 1.01 | S. cerevisiae deletion strains, locus YOR231W, strain MKK1, stronger effect = lower value 1.04 | S. cerevisiae deletion strains, locus YOR265W, strain rbl2, stronger effect = lower value 0.994 | S. cerevisiae deletion strains, locus YOR270C, strain vph1, stronger effect = lower value 0.964 | S. cerevisiae deletion strains, locus YOR290C, strain snf2, stronger effect = lower value 0.945 | S. cerevisiae deletion strains, locus YOR316C, strain cot1, stronger effect = lower value 0.985 | S. cerevisiae deletion strains, locus YPL051W, strain arl3, stronger effect = lower value 0.98 | S. cerevisiae deletion strains, locus YPL078C, strain atp4, stronger effect = lower value 0.936 | S. cerevisiae deletion strains, locus YPL106C, strain sse1, stronger effect = lower value 0.981 | S. cerevisiae deletion strains, locus YPL240C, strain hsp82, stronger effect = lower value 1.01 | S. cerevisiae deletion strains, locus YPL256C, strain CLN2, stronger effect = lower value 0.999 | S. cerevisiae deletion strains, locus YPR119W, strain clb2, stronger effect = lower value 0.982 | S. cerevisiae deletion strains, locus YPR141C, strain kar3, stronger effect = lower value 0.995 | S. cerevisiae deletion strains, locus YPR163C, strain tif3, stronger effect = lower value 0.992 | S. cerevisiae deletion strains, locus YPR167C, strain met16, stronger effect = lower value 0.984 | S. cerevisiae deletion strains, strain wtn01, stronger effect = lower value 0.979 | S. cerevisiae strains, strain wild type, stronger effect = lower value 1.01
